# According to PubChem BioAssay (NCATS):
# Values without a mark were called inactive. Calls come from the whole dose curve; as a rule, active = well fitted activation curve with a large enough effect; inconclusive = small, poorly fitted or top-dose-only effect; inactive = flat fitted curve, though single readings scatter.
# Assay: Confirmation and Secondary Assay for Modulators of Hemoglobin Beta Chain Splicing at IVS2 705 locus (AID 930);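 note: HeLa cells stably expressing the EGFP-705 splicing reporter; % of control where 0% means no effect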
# Settings: HeLa EGFP-705 splicing reporter, GFP fluorescence, 48 h; series mostly up to 46.1 µM; activation: at the top concentration
# In short: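 Splice-correction reporter: EGFP cDNA split by beta-globin intron 2 bearing the 705 mutation, stably in HeLa. Compound incubation 2 days, 37C; fluorescent objects 5-250 µm summed per well.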
row,SMILES,activation
1,CC(C)OC(=O)Nc1cccc(Cl)c1,-0.104% [at 38.3 µM]
2,CNC(=O)Oc1cccc2c1OC(C)(C)O2,0.161% [at 38.3 µM]
3,COc1cc(C2c3cc4c(cc3C(O)C3COC(=O)C23)OCO4)cc(OC)c1O (stereo unspecified),2.32%
4,CCCCSP(=O)(SCCCC)SCCCC,0.179% [at 38.3 µM]
5,CCS(=O)CCSP(=O)(OC)OC (stereo unspecified),0.861% [at 38.3 µM]
6,CC(C)(C)C(=O)C(Oc1ccc(Cl)cc1)n1cncn1 (stereo unspecified),0.534% [at 38.3 µM]
7,CC(C)N1C(=O)c2ccccc2NS1(=O)=O,2.45% [at 38.3 µM]
8,O=C(O)COc1cc(Cl)c(Cl)cc1Cl,2.43% [at 38.3 µM]
9,COC1CC(OC2CC[C@@]3(C=O)C4CC[C@]5(C)C(C6=CC(=O)OC6)CC[C@@]5(O)C4CC[C@]3(O)C2)OC(C)C1O (stereo partly specified),4.76%
10,C[C@]12CCC(=O)C=C1CCc1ccc(O)cc12,0.0405% [at 38.3 µM]
11,CCC(=O)Nc1ccc(Cl)c(Cl)c1,0.407% [at 38.3 µM]
12,N#Cc1c(Cl)cccc1Cl,0.34% [at 38.3 µM]
13,COc1nc(NC(C)C)nc(NC(C)C)n1,-0.413% [at 38.3 µM]
14,COC1=CC23CCCN2CCc2cc4c(cc2C3C1O)OCO4 (stereo unspecified),3.96%
15,CCc1cccc(C)c1N(C(=O)CCl)C(C)COC (stereo unspecified),-0.0492% [at 38.3 µM]
16,CNC(=O)Oc1ccccc1OC(C)C,-0.224% [at 38.3 µM]
